Laboratory results reported in PubChem BioAssay (NCI).
Compounds without any hit were thinned out: in the full panel of roughly 83,000, 20% have a hit.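 Plates (96-well) were seeded with cells, treated with compound at one concentration, and incubated for 48 hours before percent growth was determined.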 A number with no mark means an inactive call. Calls of active or inactive are those of the source. How the source made its calls: active means growth percent below 10; inactive means the rest.

Tested on: HCC-2998 colon
Test: NCI-60 one-dose screen, 48 h (100 = growth as untreated, 0 = no growth, -100 = all killed)
Settings: 10 µM unless noted

| SMILES | growth |
| --- | --- |
| Cc1nn(-c2ccccc2)c2ncnc(N/N=C/c3cccc(O)c3)c12 | 72.6% |
| C=C1CC[C@@H]2[C@]3(C)COC(c4ccccc4)O[C@@H]3CC[C@@]2(C)[C@@H]1C/C=C1/C(=O)OC[C@H]1O (stereo partly drawn) | 108% |
| CN(C)CCNC(=O)c1ccc(-c2nc3ccc4[nH]ncc4c3c3c2CCC3)cc1 | 2.85% (active) |
| Fc1ccc(-c2cc3nc(C(Cl)Cl)nc(-c4ccc(F)cc4)n3n2)cc1 | -45.8% (active) |
| C=C(C=O)[C@@H]1CC[C@]2(C)[C@H](C(=O)C=C3[C@H]4C[C@](C)(C(=O)OC)CC[C@]4(C)CC[C@]32C)[C@@]1(C)CCC#N | -73% (active) |
| CCc1ccc(SC2c3ccc(N(CC)CC)cc3Oc3nc(N)c(C#N)c(N)c32)cc1 (stereo not drawn) | -83% (active) |
| CCOC(=O)C1=NNC(c2ccc(Cl)cc2)C1C(=O)N1C(=S)NC(=O)C1CC(C)C (stereo not drawn) | 121% |
| C#CCn1cccc1CNc1ccc(OC)cc1 | -89% (active) |
| NC(N)=Nc1ccc(Oc2cccc(NC(N)=Nc3ccc(Br)cc3)c2)cn1 | 79.3% |
| CC1(C)CC[C@]2(CN)CC[C@]3(C)C(=CC[C@@H]4[C@@]5(C)CCCNC(C)(C)[C@@H]5CC[C@]43C)[C@H]2C1 | 45.9% |
| O=C1C(c2ccccc2)=C(N2CCc3ccccc32)OC1(Cl)Cl | 88% |
| CC(=O)c1nnn(-c2c(C(=O)n3nc(C)cc3C)sc(=S)n2-c2ccccc2)c1C | 114% |
| COC(=O)C1(C)CCC[C@]2(C)[C@H]3C[C@H]4C(C(C)C)=C[C@]3(CC[C@@H]12)[C@H]1[C@@H]4[C@@H](OC(=O)c2ccco2)CC[C@@H]1OC(=O)c1ccco1 (stereo partly drawn) | 108% |
| CC(=O)N1C(=S)NC(=O)C1CC(C)C (stereo not drawn) | 108% |
| C#Cc1ccc(C(=O)NCc2ccc(/C=C/C(=O)c3nccn3C)cc2)cc1 | 9.76% (active) |
| Cn1ccnc1C(=O)/C=C/c1ccc(NC(=O)c2ccc(F)cc2)cc1 | 39.5% |
| O=C(O)c1ccc(-n2cc(CNc3cccc(Cl)c3)c(-c3ccc(F)cc3)n2)cc1 | 105% |
| CCC1=Cc2cc(OC)ccc2OC12C=Cc1cc(OC)ccc1O2 (stereo not drawn) | 22.9% |
| CCO/C=N/C1=C(C#N)C(c2ccc(OC)cc2)c2sc3c(C)cccc3c2O1 (stereo not drawn) | 21.1% |

| SMILES | growth |
| --- | --- |
| COc1cccc(O)c1/C=C(/C)c1ccc2c(OC)cccc2[o+]1 | 110% |
| C#CCNC1CCC(c2csc(C#C)n2)=C1C (stereo not drawn) | 107% |
| CCO/C=N/C1=C(C#N)C(c2ccc(OC)cc2)c2sc3c(CC)cccc3c2O1 (stereo not drawn) | 44.3% |
| C=CCn1c(SCC(=O)Nc2ccc(C(=O)/C=C/c3ccc(Cl)cc3)cc2)nnc1-c1c[nH]c2ccccc12 | 97.1% |
| N#Cc1cccc(CN2CCC3=C(C2)C(=O)N(Cc2ccc(Cl)cc2)C2=NCCCN23)c1 | 24.5% |
| CCN(CC)c1cn(-c2ccc(S(N)(=O)=O)cc2)nn1 | 107% |
| CCCCCc1ccc(S(=O)(=O)Nc2cccc(-c3csc(NC(=O)CCCCCN4CCN(C)CC4)n3)c2)cc1 | -18% (active) |
| CCCCCc1ccc(S(=O)(=O)Nc2cc(-c3csc(NC(=O)CN4CCN(C)CC4)n3)ccc2OC)cc1 | -50.2% (active) |
| COc1ccccc1NCc1cccn1Cc1ccc(F)cc1 | 105% |
| CC(=O)c1cc(C(=O)c2ccc(Br)cc2)n2cc(C)cc(C)c12 | 82.6% |
| O=C1Nc2ccccc2/C1=C/c1ccc(COCC2CO2)n1-c1ccc(O)cc1 (stereo not drawn) | 108% |
| C/C(=N\O)[C@H]1C[C@]23CC[C@]4(C)[C@H](CC[C@@H]5[C@@]6(C)CC/C(=N/O)C(C)(C)[C@@H]6CC[C@]54C)[C@H]2[C@H](C)C1(C)OC3 | 115% |
| NC(N)=Nc1ccc(Oc2cccc(Oc3ccc(Cl)c(C(F)(F)F)c3)c2)cn1 | -80.6% (active) |
| COc1ccc([C@@H]2c3[nH]c4ccccc4c3C[C@H]3C(=O)N(C4CCN(CC5CCCCC5)CC4)CC(=O)N23)c(OC)c1 | 78.6% |
| COc1ccc(C2CC(c3ccc(Nc4nc(NCCO)nc(N5CCOCC5)n4)cc3)=Nc3c(N)nc(N)nc3N2)cc1 (stereo not drawn) | 105% |
| Cc1ccc2c(c1)Oc1nc(N)c(C#N)c(N)c1C2Sc1ccc(F)cc1 (stereo not drawn) | -90.9% (active) |
| O=C(CCn1c[n+](CC(=O)c2ccc(-c3ccccc3)cc2)c2ccccc21)Nc1cccc2cccnc12 | 38.9% |
| O=S(=O)(NCCNc1nccc(-n2cnc3ccccc32)n1)c1ccc(Cl)cc1 | 101% |
| O=C1CCCc2nc(Nc3ccc(S(=O)(=O)Nc4ccc([N+](=O)[O-])cc4)cc3)ncc21 | 110% |
